From PubChem BioAssay (Tox21)
Records with an inconclusive call do not appear. The source made the active and inactive calls. Unless noted, calls follow the shape of the dose curve; as a rule, active = well fitted curve in the direction sought with a large enough effect in the repeat runs; inconclusive = weak or mixed curves; inactive = no such curve, though single readings can be large; an effect the other way counts as inactive or inconclusive.

Tests used:
[1] = qHTS assay for small molecules that induce genotoxicity in human embryonic kidney cells expressing luciferase-tagged ATAD5 (AID 651632); also: nearly all actives have a fitted effect of over 15% in size
Summary of the method: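 HEK293T cells carrying luciferase-tagged ATAD5 were given compound or DMSO vehicle and incubated 16 hr at 37C, 5% CO2. Luciferase activity was read after 30 min at room temperature with Amplite; a rise signals genotoxic stress.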

[2] = qHTS assay for small molecule agonists of the p53 signaling pathway - cell viability (AID 651633; calls by dose curve; also: nearly all actives have a fitted effect of over 30% in size; also: potency is read from the fitted curve at half-maximal effect)
Summary of the method: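 Viability counter-read: CellTiter-Glo luminescence (30 min, room temperature) in the same p53RE-bla plates. These plates had been exposed to compounds for 16 h at 37 C.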

[3] = qHTS assay for small molecules that induce genotoxicity in human embryonic kidney cells expressing luciferase-tagged ATAD5 - cell viability (AID 651634; calls by dose curve; also: nearly all actives have a fitted effect of over 25% in size; also: potency is read from the fitted curve at half-maximal effect)
Summary of the method: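 HEK293T cells carrying luciferase-tagged ATAD5, 2,000 cells/well, exposed to compound for 15.5 hr at 37C. Viability read as live-cell protease activity by CellTiter-Fluor fluorescence after 30 min at 37C.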

[4] = qHTS assay for small molecule disruptors of the mitochondrial membrane potential - cell viability (AID 720634; calls by dose curve;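 also: human HepG2 liver cancer cells; series mostly up to about 83 µM; nearly all actives have a fitted effect of over 20% in size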)
Summary of the method: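 HepG2 cells, 2,000 per well, attached overnight, then treated 1 hr at 37 C, 5% CO2. Viability read as ATP by CellTiter-Glo luminescence after 30 min at room temperature. Read in the same wells as the m-MPI membrane-potential dye assay.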

[5] = qHTS assay for small molecule disruptors of the mitochondrial membrane potential (AID 720635); also: potency is read from the fitted curve at half-maximal effect
Summary of the method: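 Mitochondrial membrane potential tracked with Mito-MPS dye, red aggregates (ex 540/em 590 nm) against green monomers (ex 490/em 535 nm). Compound treatment 1 hr at 37C, dye 30 min in HepG2.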

[6] = qHTS assay to test for compound auto fluorescence at 590 nm (red) in HepG2 cells (AID 720674)
Summary of the method: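 We screened compounds on adherent HepG2 cells, incubating them for an hour at 37 C in 5% CO2 before reading emission at 590 nm under 540 nm excitation; values reflect equivalence to Rose Bengal sodium fluorescence.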

[7] = qHTS assay to test for compound auto fluorescence at 535 nm (green) in HepG2 cells (AID 720675)
[8] = qHTS assay to test for compound auto fluorescence at 460 nm (blue) in HEK293 cells (AID 720678)
Summary of the method: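 Triamterene serves as the blue fluorophore standard. Compound signal at 405/460 nm is read in HEK293 wells (2,000 cells, 10% dialyzed FBS) after overnight treatment at 37C.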

[9] = qHTS assay to test for compound auto fluorescence at 590 nm (red) in HEK293 cells (AID 720679)
Summary of the method: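 We plated HEK293 cells in 10% dialyzed FBS medium, let them adhere for 4-5 hr, then added 23 nL compound. Overnight at 37C and 5% CO2 preceded fluorescence measurement at 540/590nm.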

[10] = qHTS assay to test for compound auto fluorescence at 535 nm (green) in HEK293 cells (AID 720680)
[11] = qHTS assay to test for compound auto fluorescence at 460 nm (blue) in HEK293 cell free culture (AID 720681)
Summary of the method: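 Blue fluorescence (Ex 405/Em 460 nm, triamterene-equivalent) was read immediately after pin transfer of compound or DMSO into medium (DMEM, 10% FBS) without cells.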

[12] = qHTS assay to test for compound auto fluorescence at 535 nm (green) in HEK293 cell free culture (AID 720682)
Summary of the method: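 Read-out: 485/535 nm fluorescence intensity, calibrated against fluorescein. Medium only (DMEM + 10% FBS, no cells); test compound or DMSO vehicle added by pintool before plate reading.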

[13] = qHTS assay to test for compound auto fluorescence at 590 nm (red) in HEK293 cell free culture (AID 720683)
Summary of the method: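 Red-channel autofluorescence of compounds in culture medium (DMEM, 10% FBS), no cells, measured at 540/590 nm. Rose Bengal sodium is the reference fluorophore for equivalence.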

[14] = qHTS assay to test for compound auto fluorescence at 590 nm (red) in HepG2 cell free culture (AID 720684)
Summary of the method: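 Plate contents were MEM with 10% FBS plus test compound or DMSO, no cells. Fluorescence was recorded with 540 nm excitation and 590 nm emission.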

[15] = qHTS assay to test for compound auto fluorescence at 460 nm (blue) in HepG2 cell free culture (AID 720685)
Summary of the method: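 Compound (23 nL) or DMSO pinned into cell-free MEM with 10% FBS; blue fluorescence read at 405/460 nm excitation/emission, expressed as auto-fluorescence equivalency to triamterene.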

[16] = qHTS assay to test for compound auto fluorescence at 535 nm (green) in HepG2 cell free culture (AID 720686)
[17] = target: Glucocorticoid receptor (Homo sapiens) (UniProt P04150); assay: qHTS assay to identify small molecule agonists of the glucocorticoid receptor (GR) signaling pathway (AID 720691; active = well fitted activation curve with a large enough effect in the signal ratio in the repeat runs, not every such curve was filed as active; the % refers to the signal ratio)
Summary of the method: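 GR-bla HeLa cells carrying a GRE-driven beta-lactamase reporter, exposed to compounds for 18 h at 37 C. Reporter activation read as fluorescence after 2 h with LiveBLAzer B/G FRET substrate at room temperature.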

[18] = target: Glucocorticoid receptor (Homo sapiens) (UniProt P04150); assay: qHTS assay to identify small molecule antagonists of the glucocorticoid receptor (GR) signaling pathway (AID 720692; active = well fitted inhibition curve with a large enough effect in the signal ratio in the repeat runs, not every such curve was filed as active; the % refers to the signal ratio; also: potency is read from the fitted curve at half-maximal effect)
Summary of the method: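 GR-bla HeLa cells carrying a GRE-driven beta-lactamase reporter received compound after 4 h plating, then dexamethasone (5 nM final). After 18 h at 37C, the FRET substrate was loaded for 2 h at room temperature and fluorescence read.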

[19] = qHTS assay for small molecule agonists of the p53 signaling pathway (AID 651631; calls by dose curve; also: nearly all actives have a fitted effect of over 15% in size)
Summary of the method: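 HCT-116 cells carrying a stable p53 response element–beta-lactamase reporter were plated, rested 5 h at 37 °C, then exposed to compound in DMSO for 16 h at 37 °C; reporter activity was read as FRET substrate fluorescence after 2 h at room temperature.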

[20] = qHTS assay to test for compound auto fluorescence at 460 nm (blue) in HepG2 cells (AID 720687)
Summary of the method: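 Blue-channel autofluorescence (Ex/Em 405/460 nm, triamterene-equivalent) was measured after 1 hr compound exposure at 37 C, 5% CO2. Cells were HepG2, plated overnight at 37 C in MEM plus 10% FBS.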
% is scaled to controls: 0 for no effect and ±100 for the full control effect.

Sequence of Glucocorticoid receptor (Homo sapiens) (P04150 whole entry, looked up): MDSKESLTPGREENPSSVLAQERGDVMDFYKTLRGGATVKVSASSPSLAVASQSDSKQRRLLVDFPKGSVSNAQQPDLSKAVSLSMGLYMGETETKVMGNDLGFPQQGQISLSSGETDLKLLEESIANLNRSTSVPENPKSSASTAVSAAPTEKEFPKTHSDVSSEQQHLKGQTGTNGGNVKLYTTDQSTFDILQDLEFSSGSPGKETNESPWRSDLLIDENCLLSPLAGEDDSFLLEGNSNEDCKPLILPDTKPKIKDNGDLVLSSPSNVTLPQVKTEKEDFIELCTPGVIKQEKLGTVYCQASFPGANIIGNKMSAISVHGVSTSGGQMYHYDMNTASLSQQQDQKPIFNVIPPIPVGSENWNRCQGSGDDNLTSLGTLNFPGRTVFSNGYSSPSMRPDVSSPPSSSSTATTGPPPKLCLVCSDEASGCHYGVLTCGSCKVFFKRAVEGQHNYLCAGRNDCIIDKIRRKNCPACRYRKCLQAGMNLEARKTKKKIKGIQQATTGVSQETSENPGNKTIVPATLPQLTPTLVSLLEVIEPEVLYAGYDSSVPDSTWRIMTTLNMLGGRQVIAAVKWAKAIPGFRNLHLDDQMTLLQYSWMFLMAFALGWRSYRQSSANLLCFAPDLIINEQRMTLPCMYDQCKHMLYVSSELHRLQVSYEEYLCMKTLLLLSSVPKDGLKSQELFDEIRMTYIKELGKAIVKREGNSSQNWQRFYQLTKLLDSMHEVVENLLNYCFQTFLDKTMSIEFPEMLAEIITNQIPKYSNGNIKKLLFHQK

CCOC(=O)c1ccc(NC(=O)CN2CCCCC2)cc1
inactive: Potency [1] | Potency [2] | Potency [3] | outcome [4] | Potency [5] | outcome [6] | outcome [7] | Potency [8] | outcome [9] | outcome [10] | Potency [11] | outcome [12] | outcome [13] | outcome [14] | Potency [15] | outcome [16] | Potency [17] | Potency [18]

Cc1c(C2(c3cc(Br)c(O)c(Br)c3C)OS(=O)(=O)c3ccccc32)cc(Br)c(O)c1Br
inactive: Potency [19] | Potency [1] | outcome [6] | outcome [7] | Potency [8] | outcome [9] | outcome [10] | Potency [11] | outcome [12] | outcome [13] | outcome [14] | Potency [15] | outcome [16] | Potency [20]
active: Potency [3] 8.38 µM

CCOC(=O)C(C)O (stereo not drawn)
inactive: Potency [19] | Potency [1] | Potency [2] | Potency [3] | outcome [6] | outcome [7] | Potency [8] | outcome [9] | outcome [10] | Potency [11] | outcome [12] | outcome [13] | outcome [14] | Potency [15] | outcome [16] | Potency [20] | Potency [17] | Potency [18]

CCC(CO)(CO)CO
inactive: Potency [19] | Potency [1] | Potency [2] | Potency [3] | outcome [6] | outcome [7] | Potency [8] | outcome [9] | outcome [10] | Potency [11] | outcome [12] | outcome [13] | outcome [14] | Potency [15] | outcome [16] | Potency [20] | Potency [17] | Potency [18]

O=C(Nc1ccc(C(=O)O)c(O)c1)c1ccccc1
inactive: Potency [1] | Potency [2] | Potency [3] | outcome [4] | Potency [5] | outcome [6] | outcome [7] | Potency [8] | outcome [9] | outcome [10] | Potency [11] | outcome [12] | outcome [13] | outcome [14] | Potency [15] | outcome [16] | Potency [20]

CCN(CC)c1ccc(C(=C2C=CC(=[N+](CC)CC)C=C2)c2ccc(S(=O)(=O)O)cc2S(=O)(=O)[O-])cc1
active: Potency [2] 27.3 µM | Potency [3] 27.3 µM
inactive: Potency [19] | Potency [1] | outcome [6] | outcome [7] | Potency [8] | outcome [9] | Potency [11] | outcome [12] | outcome [13] | outcome [14] | Potency [15] | outcome [16] | Potency [20] | Potency [17] | Potency [18]

N[C@@H](Cc1cc(I)c(O)c(I)c1)C(=O)O
inactive: Potency [19] | Potency [1] | Potency [2] | Potency [3] | outcome [6] | outcome [7] | Potency [8] | outcome [9] | outcome [10] | Potency [11] | outcome [12] | outcome [13] | outcome [14] | Potency [15] | outcome [16] | Potency [17] | Potency [18]

O=C(O)c1ccc(O)cc1O
inactive: Potency [19] | Potency [2] | Potency [3] | outcome [4] | outcome [6] | outcome [7] | Potency [8] | outcome [9] | Potency [11] | outcome [12] | outcome [13] | outcome [14] | Potency [15] | outcome [16] | Potency [20] | Potency [17]

CC1CCCO1 (stereo not drawn)
inactive: Potency [19] | Potency [2] | Potency [3] | outcome [4] | outcome [6] | outcome [7] | Potency [8] | outcome [9] | outcome [10] | Potency [11] | outcome [12] | outcome [13] | outcome [14] | outcome [16] | Potency [20]

O=C(O)CCC(=O)c1ccc(-c2ccccc2)cc1
inactive: Potency [19] | Potency [1] | Potency [2] | Potency [3] | fluorescence, % of fluorescein control [7] 0.0165% [at 18.6 µM] | fluorescence, % of triamterene [8] -0.239% [at 18.6 µM] | fluorescence, % of fluorescent control [9] -0.0888% [at 18.6 µM] | fluorescence, % of fluorescein [10] -0.008% [at 18.6 µM] | fluorescence, % of fluorescent control [11] 0.0648% [at 18.6 µM] | activity change [12] 0.0155% [at 18.6 µM] | fluorescence, % of fluorescent control [13] 0.387% [at 18.6 µM] | fluorescence, % of Rose Bengal [14] -0.0571% [at 18.6 µM] | fluorescence, % of fluorescein control [16] -0.127% [at 18.6 µM] | fluorescence, % of fluorescent control [20] -0.0799% [at 18.6 µM] | Potency [18]

CCCCCCCC/C=C\CCCCCCCC(=O)OCCO
inactive: Potency [1] | Potency [2] | Potency [3] | outcome [4] | Potency [5] | outcome [6] | outcome [7] | Potency [8] | outcome [9] | outcome [10] | Potency [11] | outcome [12] | outcome [13] | outcome [14] | Potency [15] | outcome [16] | Potency [20] | Potency [17]
active: Potency [18] 57.8 µM

CCCCCc1ccco1
active: Potency [2] 39.8 µM | Potency [5] 44.7 µM | Potency [18] 31.9 µM
inactive: Potency [1] | Potency [3] | outcome [4] | outcome [6] | outcome [7] | Potency [8] | outcome [9] | outcome [10] | Potency [11] | outcome [12] | outcome [13] | outcome [14] | Potency [15] | outcome [16] | Potency [20]

CC(C)c1ccc(C(=O)N=C(N)N)cc1S(C)(=O)=O
inactive: Potency [1] | Potency [2] | Potency [3] | outcome [4] | Potency [5] | outcome [6] | outcome [7] | Potency [8] | outcome [9] | outcome [10] | Potency [11] | outcome [12] | outcome [13] | outcome [14] | Potency [15] | outcome [16] | Potency [20] | Potency [17] | Potency [18]

CC[C@@H](CO)NCCN[C@@H](CC)CO
inactive: Potency [19] | Potency [2] | Potency [3] | outcome [4] | fluorescence, relative to Rose Bengal [6] -0.504% [at 18.6 µM] | fluorescence, % of fluorescein control [7] 0.0308% [at 18.6 µM] | fluorescence, % of triamterene [8] 0.0077% [at 18.6 µM] | fluorescence, % of fluorescent control [9] -0.143% [at 18.6 µM] | fluorescence, % of fluorescein [10] -0.0101% [at 18.6 µM] | fluorescence, % of fluorescent control [11] 0.0181% [at 18.6 µM] | activity change [12] 0.014% [at 18.6 µM] | fluorescence, % of fluorescent control [13] 0.0179% [at 18.6 µM] | fluorescence, % of Rose Bengal [14] 0.0051% [at 18.6 µM] | fluorescence, % of fluorescent control [15] 0.0488% [at 18.6 µM] | fluorescence, % of fluorescein control [16] 0.0013% [at 18.6 µM] | fluorescence, % of fluorescent control [20] -0.0204% [at 18.6 µM]
